The results in this text go back to PubChem BioAssay (NCATS).

The structures appear in SMILES notation. Activity calls are given as the source filed them. The call rests on the fitted dose curve; in most records, active means well fitted curve in the direction sought with a large enough effect; inconclusive means small, poorly fitted or top-dose-only effect, or effect the other way, or another doubt; inactive means no such curve, though single readings can be large or run the other way.

The assay is described as follows: Inducers of the Endoplasmic Reticulum Stress Response (ERSR) in human glioma: Validation (AID 504836). As to conditions: human glioma cells, ER stress response reporter; series mostly up to 38.3 µM. The method, boiled down:
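Stably transfected U87-MG glioma cells carrying a GRP78-based luciferase sensor; 16 h compound incubation. Luminescence end-point read 10 min after Bright-Glo addition at room temperature.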
On to `COc1ccccc1OCCNCC(O)COc1cccc2[nH]c3ccccc3c12` (stereo not drawn), for which the compound was called inactive. In the case of `COc1cc2nc(N3CCN(C(=O)c4ccco4)CC3)nc(N)c2cc1OC`, the outcome was inactive. The result for `CN1CCC(=C2c3ccccc3C=Cc3ccccc32)CC1` reads “inactive”; that for `OCCN1CCN(CCCN2c3ccccc3Sc3ccc(Cl)cc32)CC1`, “inactive”; that for `Nc1nc2c(ncn2COCCO)c(=O)[nH]1`, “inactive”.

`NC(=O)OCC(COC(N)=O)c1ccccc1`: the compound was classed as inactive.

As for `NC(=O)c1cn(Cc2c(F)cccc2F)nn1`, the compound was classed as inactive. Consider `CCOC(=O)C1=C(C)NC(C)=C(C(=O)OC)C1c1cccc(Cl)c1Cl` (stereo not drawn), for which the outcome was inactive.

With `NC12CC3CC(CC(C3)C1)C2`, the compound was called inactive. Next, `CN1CCN(CCCN2c3ccccc3Sc3ccc(Cl)cc32)CC1`: “inactive”; `CC(C)(C(=O)O)c1ccc(C(O)CCCN2CCC(C(O)(c3ccccc3)c3ccccc3)CC2)cc1` (stereo not drawn): “inactive”. Turning to `CN(C)CC[C@@H](c1ccc(Br)cc1)c1ccccn1`, the compound was classed as inactive.

For `CC(=O)CCCCn1c(=O)c2c(ncn2C)n(C)c1=O`, the compound was called inactive. For the compound `NNc1nncc2ccccc12`, the compound was called inactive. Take `Clc1ccc2c(c1)C(N1CCNCC1)=Nc1ccccc1O2`: the result was inactive. Take `Nc1nc(N)c2nc(-c3ccccc3)c(N)nc2n1`: the call was inactive. On to `CN(C)CCCN1c2ccccc2CCc2ccc(Cl)cc21`, for which the outcome was inactive. Turning to `CCOC(=O)c1ncn2c1CN(C)C(=O)c1cc(F)ccc1-2`, the compound was called inactive. As for `O=C(c1ccccc1)c1ccc2n1CCC2C(=O)O` (stereo not drawn), the compound was called inactive. The result for `C[C@H]1c2cccc(O)c2C(O)=C2C(=O)[C@]3(O)C(O)=C(C(N)=O)C(=O)[C@@H](N(C)C)[C@@H]3[C@@H](O)[C@@H]21` reads “inactive”; that for `CN(C)[C@@H]1C(=O)C(C(N)=O)=C(O)[C@@]2(O)C(=O)C3=C(O)c4c(O)ccc(Cl)c4[C@@H](O)[C@H]3C[C@@H]12`, “inactive”. Next, `O=C1CCc2cc(OCCCCc3nnnn3C3CCCCC3)ccc2N1`: “inactive”.

Turning to `CN(C)CCC=C1c2ccccc2C=Cc2ccccc21`, the call was inactive. For the compound `CC(C)NCC(O)COc1ccc(CCOCC2CC2)cc1` (stereo not drawn), the outcome was inactive.

As to `CC(C)[N+](C)(CCOC(=O)C1c2ccccc2Oc2ccccc21)C(C)C`, the outcome was inactive.

`C[C@]12CC[C@@H]3c4ccc(O)cc4C[C@@H](CCCCCCCCCS(=O)CCCC(F)(F)C(F)(F)F)[C@H]3[C@@H]1CC[C@@H]2O` (stereo partly drawn): the call was inactive.

As to `COc1cc2nc(N3CCN(C(=O)C4COc5ccccc5O4)CC3)nc(N)c2cc1OC` (stereo not drawn), the compound was classed as inactive. The result for `COCCCC/C(=N\OCCN)c1ccc(C(F)(F)F)cc1` reads “inactive”; that for `COc1cc2nc(N3CCN(C(=O)C4CCCO4)CC3)nc(N)c2cc1OC` (stereo not drawn), “inactive”; that for `CN1CC(=O)N/C1=N/C(=O)Nc1cccc(Cl)c1`, “inactive”. In the case of `CN(C)C(=O)C(CCN1CCC(O)(c2ccc(Cl)cc2)CC1)(c1ccccc1)c1ccccc1`, the call was inactive.

Turning to `CC12CC3CC(C)(C1)CC(N)(C3)C2`, the compound was called inactive. Take `Nc1nnc(-c2cccc(Cl)c2Cl)c(N)n1`: the outcome was inactive.
